PubChem BioAssay
Calls of active or inactive are those of the source.

What was measured:
Albumin (Bos taurus) = Albumin (Bos taurus) (UniProt P02769); assay: compounds binding labelled BSA control protein – biochemical, small-molecule microarray, Alexa647 label, 635/667 nm fluorescence, artefact control for SMM control protein annotation, profiling panel (AID 1118); details: BSA-A647 binding, fluorescence 635 nm, higher = more signal;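 also: score merges 667 nm emission intensity and signal-to-noise per printed compound spot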
[1] = probe aXIP binding to arrayed compounds – biochemical, NeuroSMM set, 635/667 nm fluorescence, primary screen (AID 1119); details: small-molecule microarray, higher = more signal, called active from +8 up or from −8 down;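 also: probe is the protein aXip251-270 applied at 1 µg/mL to compound-printed slides; binding of probe to printed compounds measured as 667 nm fluorescence plus signal to noise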
[2] = probe aNOTCH3 binding on compound microarray – biochemical, small-molecule microarray, 635/667 nm fluorescence, primary screen (AID 1120); details: higher = more signal;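 also: probe is a biotin-tagged antibody raised against NOTCH3 rather than NOTCH3 protein; score merges spot fluorescence near 667 nm with spot signal to noise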
[3] = probe aNOTCH2 binding on compound microarray – biochemical, small-molecule microarray, 635/667 nm fluorescence, primary screen (AID 1121); details: higher = more signal;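 also: score merges feature fluorescence read at 667 nm with its signal to noise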
[4] = biological target: Carbonic anhydrase 2 (Homo sapiens) (UniProt P00918); assay: compounds binding carbonic anhydrase 2 – biochemical, small-molecule microarray, Alexa647-labelled CAII, profiling panel (AID 1122); details: CAII-A647 binding fluorescence, higher = more signal
[5] = COS7 lysate on small-molecule microarray, probe aHis, 635 nm (AID 1123); details: COS7 cell lysate, fluorescence, higher = more signal;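 also: z-score combines 667nm fluorescence intensity with signal-to-noise per printed compound spot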
[6] = probe aLAP1 signal on lysate-treated microarray – cell lysate, small-molecule microarray, COS7 lysate, primary screen (AID 1124); details: probe aLAP1, fluorescence, higher = more signal;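 also: lysate comes from COS7 cells expressing LAP1 and is applied at 0.3 µg/mL; score merges spot fluorescence near 667 nm with signal-to-noise over triplicate slides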
Sam68 (KHDRBS1) = assay: compounds binding KHDRBS1 protein – biochemical, small-molecule microarray, 635 nm fluorescence, primary screen (AID 1125); details: higher = more signal;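 also: score merges 667 nm channel intensity with signal to noise over triplicate slides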
[7] = test system: Chordin-like protein 2 (CHRDL2); assay: compounds binding chordin-like 2 – biochemical, small-molecule microarray, 635 nm fluorescence, primary screen (AID 1126); details: fluorescence 635 nm, higher = more signal;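 also: printed compound slides probed with Chrdl2 protein at 4 µg/mL for 1 h at 4 C; score merges 667 nm emission intensity with signal to noise over three replicate slides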
[8] = biological target: Concanavalin-A (Canavalia ensiformis) (UniProt P02866); assay: compounds binding concanavalin A lectin – biochemical, small-molecule microarray, Alexa647 label, 635 nm, artefact control for SMM control protein annotation, primary screen (AID 1127); details: ConA-A647 binding fluorescence, higher = more signal;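 also: z combines 667 nm emission intensity with signal-to-noise across three replicate slides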
[9] = compounds binding Alexa647 anti-His antibody – biochemical, small-molecule microarray, 635 nm fluorescence, artefact control for SMM control protein annotation, primary screen (AID 1128); details: higher = more signal;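 also: score merges feature fluorescence with signal-to-noise for each printed compound spot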
[10] = test system: Human papillomavirus type 1a E7 protein (residues 1-88); assay: HPV1a E7 small-molecule binders, primary screen, biochemical, small-molecule microarray, residues 1-88, 635 nm (AID 1129); details: small-molecule microarray binding, fluorescence 635 nm; higher = more signal
[11] = biological target: Focal adhesion kinase 1 (Homo sapiens) (UniProt Q05397); assay: PTK2 protein binding on printed compound slides – biochemical, small-molecule microarray, 635/667 nm fluorescence, BSA, DTT, primary screen (AID 1130); details: 635 nm fluorescence, higher = more signal;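 also: composite of spot emission at 667 nm and signal to noise over triplicate slides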
[12] = test system: Fibrinogen (Alexa647-labelled); assay: Alexa647-fibrinogen binding to printed small molecules – biochemical, small-molecule microarray, 635/667 nm fluorescence, artefact control for SMM control-protein annotation, profiling panel (AID 1131); details: fibrinogen-A647 binding fluorescence, higher = more signal;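 also: z-score merges 667 nm fluorescence with per-spot signal-to-noise over triplicate slides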
[13] = biological target: Follistatin (Homo sapiens) (UniProt P19883); assay: FST protein binding to printed compounds – biochemical, small-molecule microarray, 635/667 nm fluorescence, primary screen (AID 1132); details: 635 nm fluorescence, higher = more signal
[14] = biological target: Fibroblast growth factor 2 (Homo sapiens) (UniProt P09038); assay: basic fibroblast growth factor binding to printed compounds – biochemical, small-molecule microarray, 635/667 nm fluorescence, primary screen (AID 1133); details: FGF2, fluorescence 635/667, higher = more signal
[15] = JC-1 mitochondrial potential readout, lung cancer cells – cell-based, A549, JC-1 fluorescence, basal, 24 h, 100 nL, profiling panel (AID 1138); details: higher = more signal;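 also: A549 lung adenocarcinoma cells under basal conditions with no added stimulus; test concentration not given here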
Lefty1 = Lefty1 protein binding to printed compounds – biochemical, small-molecule microarray, 635/667 nm fluorescence, primary screen (AID 1139); details: fluorescence 635/667, higher = more signal
[16] = test system: wheat germ agglutinin (Triticum aestivum), Alexa647-labelled; assay: Alexa647-WGA lectin binding to printed small molecules – biochemical, small-molecule microarray, 635/667 nm fluorescence, artefact control for SMM control-protein annotation, profiling panel (AID 1140); details: WGA-A647 binding, 635 nm fluorescence, higher = more signal;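 also: score merges 667 nm feature emission with signal to noise over triplicate slides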
[17] = biological target: Luciferin 4-monooxygenase (Photinus pyralis) (UniProt P08659); assay: inhibition of purified Photinus pyralis luciferase – biochemical, luminescence, purified enzyme, 2006 set, primary screen (AID 1141); details: purified firefly luciferase, SteadyGlo luminescence, 30 min; higher = more signal, called active from +8 up or from −8 down;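 also: cell-free assay with purified firefly luciferase at 100 ng per well in PBS; test concentration not given here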
Chain of Luciferin 4-monooxygenase (Photinus pyralis) (P08659 whole entry, looked up): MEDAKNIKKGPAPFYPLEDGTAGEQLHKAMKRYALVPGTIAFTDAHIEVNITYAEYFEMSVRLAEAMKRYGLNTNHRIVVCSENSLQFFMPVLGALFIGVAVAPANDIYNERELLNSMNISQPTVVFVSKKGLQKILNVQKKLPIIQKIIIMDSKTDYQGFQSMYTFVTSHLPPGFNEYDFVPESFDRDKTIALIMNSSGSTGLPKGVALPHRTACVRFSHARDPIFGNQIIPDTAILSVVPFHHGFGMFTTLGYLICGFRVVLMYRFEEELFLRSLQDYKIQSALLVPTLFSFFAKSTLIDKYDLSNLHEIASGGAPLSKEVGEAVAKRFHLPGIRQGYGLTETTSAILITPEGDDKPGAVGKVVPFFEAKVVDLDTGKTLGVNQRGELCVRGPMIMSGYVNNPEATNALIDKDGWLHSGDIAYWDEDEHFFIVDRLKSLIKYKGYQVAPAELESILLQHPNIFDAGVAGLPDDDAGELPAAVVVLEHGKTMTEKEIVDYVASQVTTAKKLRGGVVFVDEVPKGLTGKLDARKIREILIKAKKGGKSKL

Chain of Albumin (Bos taurus) (P02769 whole entry, looked up): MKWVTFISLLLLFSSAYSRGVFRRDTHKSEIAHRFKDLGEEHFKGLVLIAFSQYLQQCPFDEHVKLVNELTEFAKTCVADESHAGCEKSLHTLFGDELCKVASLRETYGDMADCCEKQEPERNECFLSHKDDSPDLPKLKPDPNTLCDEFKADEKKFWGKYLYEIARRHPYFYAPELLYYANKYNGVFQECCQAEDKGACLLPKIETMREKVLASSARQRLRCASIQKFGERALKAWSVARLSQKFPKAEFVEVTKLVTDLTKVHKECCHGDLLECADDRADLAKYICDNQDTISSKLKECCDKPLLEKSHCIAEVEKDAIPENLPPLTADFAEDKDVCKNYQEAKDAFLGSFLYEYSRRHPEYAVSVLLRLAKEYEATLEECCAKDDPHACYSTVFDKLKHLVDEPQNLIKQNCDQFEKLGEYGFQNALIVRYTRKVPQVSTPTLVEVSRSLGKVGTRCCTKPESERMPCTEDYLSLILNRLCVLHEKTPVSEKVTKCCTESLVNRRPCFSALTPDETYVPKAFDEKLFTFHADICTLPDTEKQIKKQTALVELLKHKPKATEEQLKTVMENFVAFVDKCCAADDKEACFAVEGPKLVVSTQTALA
Chain of Fibroblast growth factor 2 (Homo sapiens) (P09038 whole entry, looked up): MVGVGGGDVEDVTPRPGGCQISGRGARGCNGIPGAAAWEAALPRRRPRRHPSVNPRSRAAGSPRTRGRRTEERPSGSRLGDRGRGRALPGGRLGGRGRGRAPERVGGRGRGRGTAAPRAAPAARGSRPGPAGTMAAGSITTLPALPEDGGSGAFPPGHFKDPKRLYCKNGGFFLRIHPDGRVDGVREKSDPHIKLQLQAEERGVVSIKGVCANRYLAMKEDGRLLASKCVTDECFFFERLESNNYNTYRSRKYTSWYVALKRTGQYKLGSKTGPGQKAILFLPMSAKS
Chain of Follistatin (Homo sapiens) (P19883 whole entry, looked up): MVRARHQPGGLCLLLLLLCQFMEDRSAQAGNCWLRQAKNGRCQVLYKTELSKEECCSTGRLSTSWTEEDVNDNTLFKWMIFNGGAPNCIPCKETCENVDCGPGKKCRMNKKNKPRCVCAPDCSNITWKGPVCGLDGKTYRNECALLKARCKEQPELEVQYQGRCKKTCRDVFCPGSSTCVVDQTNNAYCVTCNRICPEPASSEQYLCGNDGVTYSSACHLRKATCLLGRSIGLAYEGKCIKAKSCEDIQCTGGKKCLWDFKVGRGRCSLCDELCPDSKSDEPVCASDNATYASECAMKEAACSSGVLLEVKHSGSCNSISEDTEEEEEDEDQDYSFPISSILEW
Chain of Concanavalin-A (Canavalia ensiformis) (P02866 whole entry, looked up): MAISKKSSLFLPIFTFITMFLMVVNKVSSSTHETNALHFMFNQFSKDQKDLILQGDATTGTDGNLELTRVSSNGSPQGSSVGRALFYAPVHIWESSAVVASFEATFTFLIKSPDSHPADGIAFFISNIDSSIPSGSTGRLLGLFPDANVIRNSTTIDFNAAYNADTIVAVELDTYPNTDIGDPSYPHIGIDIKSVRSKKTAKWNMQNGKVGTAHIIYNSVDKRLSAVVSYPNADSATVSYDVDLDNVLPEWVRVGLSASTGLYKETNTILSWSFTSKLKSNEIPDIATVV
Chain of Focal adhesion kinase 1 (Homo sapiens) (Q05397 whole entry, looked up): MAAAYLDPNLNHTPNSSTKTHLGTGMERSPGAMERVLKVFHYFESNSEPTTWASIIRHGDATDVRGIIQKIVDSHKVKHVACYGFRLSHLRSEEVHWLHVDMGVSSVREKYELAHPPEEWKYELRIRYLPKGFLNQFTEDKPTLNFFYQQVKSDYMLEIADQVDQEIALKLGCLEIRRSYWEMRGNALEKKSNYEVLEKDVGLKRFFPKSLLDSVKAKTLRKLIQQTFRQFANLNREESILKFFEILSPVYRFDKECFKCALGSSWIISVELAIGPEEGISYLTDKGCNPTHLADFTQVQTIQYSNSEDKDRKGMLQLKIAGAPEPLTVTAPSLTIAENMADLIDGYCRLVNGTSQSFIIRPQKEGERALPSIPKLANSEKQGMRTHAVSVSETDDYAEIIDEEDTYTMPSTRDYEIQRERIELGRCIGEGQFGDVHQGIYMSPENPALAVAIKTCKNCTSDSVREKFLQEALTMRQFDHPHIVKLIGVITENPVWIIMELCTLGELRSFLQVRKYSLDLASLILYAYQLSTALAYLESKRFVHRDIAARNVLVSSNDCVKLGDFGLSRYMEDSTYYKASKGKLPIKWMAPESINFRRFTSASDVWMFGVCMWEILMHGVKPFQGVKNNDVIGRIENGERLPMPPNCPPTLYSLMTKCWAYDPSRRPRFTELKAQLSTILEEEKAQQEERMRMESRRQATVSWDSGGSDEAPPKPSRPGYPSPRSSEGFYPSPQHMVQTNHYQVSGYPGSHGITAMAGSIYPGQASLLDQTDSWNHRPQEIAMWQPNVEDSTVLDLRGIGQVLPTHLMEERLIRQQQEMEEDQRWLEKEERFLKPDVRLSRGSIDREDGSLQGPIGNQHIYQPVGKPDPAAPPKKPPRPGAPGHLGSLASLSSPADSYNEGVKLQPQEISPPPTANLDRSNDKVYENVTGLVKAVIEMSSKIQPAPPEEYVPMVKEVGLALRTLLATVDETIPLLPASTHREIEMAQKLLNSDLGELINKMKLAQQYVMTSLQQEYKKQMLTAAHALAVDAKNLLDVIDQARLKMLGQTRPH

| SMILES | composite z-score (Albumin (Bos taurus)) | composite Z-score [1] | composite z-score [2] | composite z-score [3] | composite z-score [4] | composite z-score [5] | composite z-score [6] | composite z-score (Sam68 (KHDRBS1)) | composite z-score [7] | composite z-score [8] | composite z-score [9] | composite z-score [10] | composite z-score [11] | composite z-score [12] | composite z-score [13] | composite z-score [14] | z-score [15] | composite z-score (Lefty1) | composite z-score [16] | z-score [17] |
| --- | --- | --- | --- | --- | --- | --- | --- | --- | --- | --- | --- | --- | --- | --- | --- | --- | --- | --- | --- | --- |
| CC(C)C(CO)N1C(=O)[C@@H]2C3C(=O)OCCC/C=C\[C@H]3OC23C=CCN(Cc2ccccc2)C(=O)[C@@H]13 (stereo not given in full) | -1.25 | -0.157 (inactive) | -0.159 | -0.11 | 0.902 | 0.708 | 1.5 | -0.173 | -1.11 | -1.67 | -1.18 | -0.359 | -0.0926 | -2.51 | -0.908 | -0.591 | 1.21 | -0.524 | -1.2 | -0.59 (inactive) |
| COC(=O)C1(Cc2ccccc2)C=C2C(=C(C)C(=O)C2C)CN1 (stereo not given) | -0.0396 | 0.877 (inactive) | 0.0203 | 0.197 | 0.742 | 2.62 | 0.578 | -0.674 | 0.46 | -0.634 | 1.21 | 0.732 | 0.296 | 0.775 | 0.714 | -0.298 | 1.47 | -0.104 | 0.622 | -0.112 (inactive) |
| O=C1[C@H]2C=C(I)[C@H](C[C@@H]2c2ccccc2)[C@@]12CO2 | -0.406 | -0.623 (inactive) | -0.0647 | -0.153 | -0.154 | -0.234 | -0.225 | 0.0643 | 0.664 | -0.267 | 0.214 | 0.0555 | -0.142 | -0.347 | 0.742 | 0.111 | 0.949 | 0.334 | -0.1 | -0.218 (inactive) |
| CCCCCCc1nc(-c2ccc(-c3ccc(Cl)c(Cl)c3)o2)cc2c1[Si](C(C)C)(C(C)C)OC2 | 0.521 | -0.935 (inactive) | -0.261 | -0.156 | -0.216 | 0.445 | -0.389 | -0.248 | -0.834 | -0.48 | -0.265 | -0.819 | -0.0104 | -1.85 | -0.577 | -0.985 | -0.413 | -0.468 | 0.105 | -5.02 (inactive) |
| O=C1[C@H]2C=C(I)[C@H](C[C@@H]2OCCCCCCO)[C@@]12CO2 | 0.683 | 0.047 (inactive) | 0.0876 | -0.112 | 0.751 | -0.298 | -0.16 | -0.747 | 1.24 | -1.05 | -0.624 | -0.334 | -0.0716 | -0.312 | 1.12 | 0.888 | 0.368 | 1.07 | -0.291 | 0.683 (inactive) |
| N#Cc1ccc(-c2cccc(=O)o2)cc1 | 0.341 | -0.0662 (inactive) | 0.0426 | -0.0928 | 0.0483 | 0.365 | -0.0816 | 0.808 | 0.252 | 0.411 | 0.212 | 0.651 | 0.111 | 0.474 | 0.268 | 0.185 | -0.119 | 0.249 | 0.48 | 1.68 (inactive) |
| COC(=O)C(CC#Cc1ccc2c(c1)[C@]1(C(=O)N2)[C@H](c2ccc(OCCO)cc2)N2[C@H](c3ccccc3)[C@H](c3ccccc3)OC(=O)[C@H]2[C@@H]1C(=O)N1CCCCCCC1)C(=O)OC | 0.576 | 4.71 (inactive) | 1.75 | 0.967 | 0.933 | 3.5 | 1.65 | 1.3 | 1.52 | 1.21 | 2.65 | 1.17 | 2.67 | 0.68 | 1.45 | 0.724 | -1.39 | 1.24 | 1.46 | -0.596 (inactive) |
| CC(C)NC(=O)[C@@H]1c2ccccc2C(=O)N(Cc2ccc(OC(F)(F)F)cc2)[C@H]1c1ccc(CO)cc1 | -0.215 | -0.194 (inactive) | 0.503 | 0.321 | 0.268 | 1.35 | 0.651 | 1.3 | 0.215 | 0.882 | 0.7 | 1.18 | 0.344 | 0.529 | 1.34 | 1.22 | 0.107 | 0.868 | 0.45 | 0.441 (inactive) |
| COC(=O)[C@]1(CCC(=O)OC(C)(C)C)N=C(c2ccc(OCCCO)cc2)O[C@@H]1c1ccccc1N=[N+]=[N-] | -0.257 | 0.62 (inactive) | -0.122 | -0.0618 | 0.589 | 1.63 | 0.254 | 0.68 | -0.444 | 0.589 | 0.477 | 0.993 | -0.212 | -0.306 | 1.29 | 0.626 | 1.3 | -0.0341 | 0.658 | -6.42 (inactive) |
| O=C(NCC(O)CO)[C@@]1(CCS(=O)(=O)c2ccccc2)N=C(c2ccc(OCCCO)cc2)O[C@H]1c1ccccc1 (stereo not given in full) | 0.905 | 1.06 (inactive) | 0.177 | 0.137 | 0.555 | 3.17 | 1.11 | 1.22 | 0.106 | 0.0968 | 1.9 | 1.23 | 1.38 | 0.993 | 1.33 | -0.0831 | -0.503 | -1.02 | 0.762 | -0.845 (inactive) |
| C=C(CCCC)/C(=C/C[C@H](OC(=O)c1ccncc1)c1ccccc1OCCO)c1cc(C(=O)OC)ccc1OC | -0.172 | -0.0743 (inactive) | -0.0362 | -0.145 | 0.63 | 1.2 | 0.127 | 1.05 | 0.647 | 0.749 | 2.75 | 0.488 | 0.0357 | 0.013 | 0.95 | 0.969 | 2.03 | 0.979 | -0.0208 | -0.776 (inactive) |
